In PubChem BioAssay (NCI):
This is part of a sample that, as a whole, favours compounds with a hit. Of some 79,000 tested, about 15% had one in any assay. A number with no mark means an inactive call. Activity calls are given as the source filed them. Rule as the data show it: active = growth inhibition above about 70%; inactive = the rest.

Assays:
[1] = NCI Yeast Anticancer Drug Screen. Data for the sgs1 strain (AID 173);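 also: 0% = growth of vehicle-only control cultures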; details: S. cerevisiae sgs1 mutant, active compounds read high
In short: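 A genetically defined yeast mutant is incubated with the test compound, and its growth is compared to that of the same strain given vehicle.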

[2] = NCI Yeast Anticancer Drug Screen. Data for the mlh1 rad18 strain (AID 175); details: S. cerevisiae mlh1 rad18 strain growth inhibition, active compounds read high
In short: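 Steps: expose repair-defective yeast to compound; measure growth; express inhibition against vehicle-treated controls.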

[3] = NCI Yeast Anticancer Drug Screen. Data for the rad18 strain (AID 177); details: S. cerevisiae rad18 mutant growth inhibition, active compounds read high
In short: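 Measured value is growth inhibition of a yeast strain bearing a DNA repair alteration, referenced to vehicle-treated cells.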

[4] = NCI Yeast Anticancer Drug Screen. Data for the rad52 strain (AID 147);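 also: 0% = growth of vehicle-treated control cultures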; details: S. cerevisiae rad52 mutant growth inhibition, active compounds read high
In short: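 Here a repair-compromised yeast strain receives each compound; its growth is then quantified and normalised to vehicle-only controls.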

[5] = NCI Yeast Anticancer Drug Screen. Data for the wt1 strain (AID 149);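 also: 0% = growth of vehicle-treated wt1 cultures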; details: S. cerevisiae wt1 strain (SPY 50644) growth inhibition, active compounds read high
In short: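 Using yeast strain wt1, compound-induced growth inhibition was determined against vehicle-treated cultures.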

[6] = NCI Yeast Anticancer Drug Screen. Data for the rad50EPP+ strain (AID 151);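 also: 0% = growth of vehicle-treated control cultures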; details: S. cerevisiae rad50 mutant strain, active compounds read high
In short: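 Read-out is yeast growth inhibition relative to vehicle; cells used were the rad50EPP+ strain.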

[7] = NCI Yeast Anticancer Drug Screen. Data for the rad50 strain (AID 155);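 also: 0% = growth of vehicle-only cultures of the same strain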; details: S. cerevisiae rad50 strain growth inhibition, active compounds read high
In short: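 Relative growth inhibition (compound vs vehicle) was measured in yeast with a defined repair-gene alteration.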

[8] = NCI Yeast Anticancer Drug Screen. Data for the mec2-1 strain (AID 157); details: S. cerevisiae mec2-1 strain, active compounds read high
In short: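 Using mec2-1 yeast: add compound, measure growth, express inhibition versus vehicle-treated cultures.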

[9] = NCI Yeast Anticancer Drug Screen. Data for the rad14 strain (AID 159);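 also: 0% = growth of vehicle-treated control cultures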; details: S. cerevisiae rad14 strain growth inhibition, active compounds read high
In short: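 Screen for anticancer potential: a yeast strain altered in DNA damage repair is grown with compound, and reduced growth is quantified against vehicle controls.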

[10] = NCI Yeast Anticancer Drug Screen. Data for the sgs1 mgt1 strain (AID 161);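 also: 0% = growth of cultures given vehicle only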; details: S. cerevisiae sgs1 mgt1 strain, active compounds read high
In short: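 Percent growth inhibition was derived by comparing compound-exposed mutant yeast with vehicle-exposed cultures. The strain carries alterations in DNA damage repair.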

[11] = NCI Yeast Anticancer Drug Screen. Data for the CLN2oe strain (AID 163);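 also: 0% = growth of vehicle-only control cultures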; details: S. cerevisiae CLN2oe strain, active compounds read high
In short: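 Whole-cell yeast growth assay. A strain engineered for altered cell-cycle control received compound, and inhibition relative to vehicle-treated cultures was recorded.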

[12] = NCI Yeast Anticancer Drug Screen. Data for the cln2 rad14 strain (AID 165);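 also: 0% = growth equal to vehicle treated cultures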; details: S. cerevisiae cln2 rad14 strain, active compounds read high
In short: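 Yeast strain cln2 rad14, bearing defects in cell cycle control and DNA repair, serves as the test system; values reflect growth inhibition compared with vehicle.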

[13] = NCI Yeast Anticancer Drug Screen. Data for the bub3 strain (AID 167); details: S. cerevisiae bub3 mutant strain, active compounds read high
In short: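 Screening used yeast with an engineered genetic alteration affecting cell cycle control. Compound-exposed cultures were compared with vehicle cultures, and reduced growth was taken as inhibition.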

[14] = NCI Yeast Anticancer Drug Screen. Data for the mlh1 strain (AID 171);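 also: 0% = growth of vehicle-treated control cultures of the same strain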; details: S. cerevisiae mlh1 strain growth inhibition, active compounds read high
In short: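 A yeast strain with a defined genetic lesion serves as the test organism. Cultures receive compound or vehicle, and growth is measured.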

[15] = NCI Yeast Anticancer Drug Screen. Data for the wt2 strain (AID 169);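 also: 0% = growth of vehicle-treated yeast cultures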; details: S. cerevisiae wt2 strain growth inhibition, active compounds read high
In short: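 Treated yeast vs. vehicle-treated yeast: growth inhibition determined.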

[16] = at 5.0 µM (retest, dose inferred, filed as 0.5)
[17] = at 50.0 µM (retest, dose inferred, filed as 5.0)

SMILES: CCCCC(CC)C(=O)Oc1ccc(C(=O)c2ccccc2)c(O)c1 (stereo not drawn)
- growth inhibition ([1]; at 3.7 µM): 9%
- growth inhibition ([1]; at 11.0 µM): 20%
- growth inhibition ([1]; at 33.0 µM): 63%
- growth inhibition ([1]; at 100.0 µM): 97% (active)
- growth inhibition [2, 16]: 38%
- growth inhibition [2, 17]: 77% (active)
- growth inhibition ([2]; at 50.0 µM): 69.3%
- growth inhibition ([3]; at 1.2 µM): -4%
- growth inhibition ([3]; at 3.7 µM): 0%
- growth inhibition ([3]; at 11.0 µM): 17%
- growth inhibition ([3]; at 33.0 µM): 53%
- growth inhibition ([3]; at 100.0 µM): 97% (active)

SMILES: COC(=O)c1ccc2c(c1)Cc1ccccc1-2
- growth inhibition ([4]; at 1.2 µM): -1%
- growth inhibition ([4]; at 3.7 µM): 5%
- growth inhibition ([4]; at 11.0 µM): 11%
- growth inhibition ([4]; at 33.0 µM): 19%
- growth inhibition ([4]; at 100.0 µM): 28%
- growth inhibition ([5]; at 1.2 µM): -3%
- growth inhibition ([5]; at 3.7 µM): -5%
- growth inhibition ([5]; at 11.0 µM): -3%
- growth inhibition ([5]; at 33.0 µM): -2%
- growth inhibition ([5]; at 100.0 µM): -2%
- growth inhibition ([6]; at 1.2 µM): 2%
- growth inhibition ([6]; at 3.7 µM): 10%
- growth inhibition ([6]; at 11.0 µM): 25%
- growth inhibition ([6]; at 33.0 µM): 39%
- growth inhibition ([6]; at 100.0 µM): 43%
- growth inhibition ([7]; at 1.2 µM): 2%
- growth inhibition ([7]; at 3.7 µM): 10%
- growth inhibition [7, 16]: 0%
- growth inhibition ([7]; at 11.0 µM): 13%
- growth inhibition ([7]; at 33.0 µM): 12%
- growth inhibition [7, 17]: -11%
- growth inhibition ([7]; at 50.0 µM): 72.5% (active)
- growth inhibition ([7]; at 100.0 µM): 32%
- growth inhibition ([8]; at 1.2 µM): -4%
- growth inhibition ([8]; at 3.7 µM): 1%
- growth inhibition [8, 16]: -12%
- growth inhibition ([8]; at 11.0 µM): -12%
- growth inhibition ([8]; at 33.0 µM): -3%
- growth inhibition [8, 17]: -4%
- growth inhibition ([8]; at 50.0 µM): 39%
- growth inhibition ([8]; at 100.0 µM): 1%
- growth inhibition ([9]; at 1.2 µM): -3%
- growth inhibition ([9]; at 3.7 µM): -6%
- growth inhibition ([9]; at 11.0 µM): -4%
- growth inhibition ([9]; at 33.0 µM): -3%
- growth inhibition ([9]; at 100.0 µM): -6%
- growth inhibition [10, 16]: -5%
- growth inhibition [10, 17]: -4%
- growth inhibition ([10]; at 50.0 µM): 46.9%
- growth inhibition ([11]; at 1.2 µM): -1%
- growth inhibition ([11]; at 3.7 µM): 0%
- growth inhibition ([11]; at 11.0 µM): -4%
- growth inhibition ([11]; at 33.0 µM): -3%
- growth inhibition ([11]; at 100.0 µM): -11%
- growth inhibition [12, 16]: 35%
- growth inhibition [12, 17]: 0%
- growth inhibition ([12]; at 50.0 µM): 29.4%
- growth inhibition ([13]; at 1.2 µM): -7%
- growth inhibition ([13]; at 3.7 µM): -7%
- growth inhibition [13, 16]: 0%
- growth inhibition ([13]; at 11.0 µM): 3%
- growth inhibition ([13]; at 33.0 µM): 3%
- growth inhibition [13, 17]: -1%
- growth inhibition ([13]; at 50.0 µM): 41.2%
- growth inhibition ([13]; at 100.0 µM): 19%
- growth inhibition ([14]; at 1.2 µM): -3%
- growth inhibition ([14]; at 3.7 µM): 9%
- growth inhibition ([14]; at 11.0 µM): 2%
- growth inhibition ([14]; at 33.0 µM): -11%
- growth inhibition ([14]; at 100.0 µM): 8%
- growth inhibition ([1]; at 1.2 µM): -3%
- growth inhibition ([1]; at 3.7 µM): -4%
- growth inhibition ([1]; at 11.0 µM): -1%
- growth inhibition ([1]; at 33.0 µM): 3%
- growth inhibition ([1]; at 100.0 µM): 17%
- growth inhibition [2, 16]: -2%
- growth inhibition [2, 17]: 6%
- growth inhibition ([2]; at 50.0 µM): 45.6%

SMILES: BrCc1ccccc1C(c1ccccc1)c1ccccc1
- growth inhibition ([4]; at 1.2 µM): 9%
- growth inhibition ([4]; at 3.7 µM): 79% (active)
- growth inhibition ([4]; at 11.0 µM): 96% (active)
- growth inhibition ([4]; at 33.0 µM): 96% (active)
- growth inhibition ([4]; at 100.0 µM): 94% (active)
- growth inhibition ([5]; at 1.2 µM): -2%
- growth inhibition ([5]; at 3.7 µM): 34%
- growth inhibition ([5]; at 11.0 µM): 96% (active)
- growth inhibition ([5]; at 33.0 µM): 97% (active)
- growth inhibition ([5]; at 100.0 µM): 95% (active)
- growth inhibition ([6]; at 1.2 µM): 1%
- growth inhibition ([6]; at 3.7 µM): 6%
- growth inhibition ([6]; at 11.0 µM): 8%
- growth inhibition ([6]; at 33.0 µM): 9%
- growth inhibition ([6]; at 100.0 µM): 15%
- growth inhibition ([7]; at 1.2 µM): 8%
- growth inhibition ([7]; at 3.7 µM): 85% (active)
- growth inhibition [7, 16]: 12%
- growth inhibition ([7]; at 11.0 µM): 97% (active)
- growth inhibition ([7]; at 33.0 µM): 96% (active)
- growth inhibition [7, 17]: 96% (active)
- growth inhibition ([7]; at 50.0 µM): 98.1% (active)
- growth inhibition ([7]; at 100.0 µM): 93% (active)
- growth inhibition ([8]; at 1.2 µM): 4%
- growth inhibition ([8]; at 3.7 µM): 42%
- growth inhibition [8, 16]: 21%
- growth inhibition ([8]; at 11.0 µM): 95% (active)
- growth inhibition ([8]; at 33.0 µM): 96% (active)
- growth inhibition [8, 17]: 98% (active)
- growth inhibition ([8]; at 50.0 µM): 98.2% (active)
- growth inhibition ([8]; at 100.0 µM): 96% (active)
- growth inhibition ([9]; at 1.2 µM): 3%
- growth inhibition ([9]; at 3.7 µM): 64%
- growth inhibition ([9]; at 11.0 µM): 96% (active)
- growth inhibition ([9]; at 33.0 µM): 97% (active)
- growth inhibition ([9]; at 100.0 µM): 95% (active)
- growth inhibition [10, 16]: 58%
- growth inhibition [10, 17]: 98% (active)
- growth inhibition ([10]; at 50.0 µM): 97.9% (active)
- growth inhibition ([11]; at 1.2 µM): 8%
- growth inhibition ([11]; at 3.7 µM): 64%
- growth inhibition ([11]; at 11.0 µM): 97% (active)
- growth inhibition ([11]; at 33.0 µM): 97% (active)
- growth inhibition ([11]; at 100.0 µM): 96% (active)
- growth inhibition [12, 16]: 49%
- growth inhibition [12, 17]: 93% (active)
- growth inhibition ([12]; at 50.0 µM): 95.8% (active)
- growth inhibition ([13]; at 1.2 µM): 4%
- growth inhibition ([13]; at 3.7 µM): 56%
- growth inhibition [13, 16]: 24%
- growth inhibition ([13]; at 11.0 µM): 96% (active)
- growth inhibition ([13]; at 33.0 µM): 97% (active)
- growth inhibition [13, 17]: 97% (active)
- growth inhibition ([13]; at 50.0 µM): 97.3% (active)
- growth inhibition ([13]; at 100.0 µM): 94% (active)
- growth inhibition ([15]; at 1.2 µM): -1%
- growth inhibition ([15]; at 3.7 µM): 62%
- growth inhibition ([15]; at 11.0 µM): 97% (active)
- growth inhibition ([15]; at 33.0 µM): 96% (active)
- growth inhibition ([15]; at 100.0 µM): 95% (active)
- growth inhibition ([1]; at 1.2 µM): 9%
- growth inhibition ([1]; at 3.7 µM): 84% (active)
- growth inhibition ([1]; at 11.0 µM): 97% (active)
- growth inhibition ([1]; at 33.0 µM): 97% (active)
- growth inhibition ([1]; at 100.0 µM): 96% (active)
- growth inhibition [2, 16]: 82% (active)
- growth inhibition [2, 17]: 97% (active)
- growth inhibition ([2]; at 50.0 µM): 98.3% (active)
- growth inhibition ([3]; at 1.2 µM): 25%
- growth inhibition ([3]; at 3.7 µM): 89% (active)
- growth inhibition ([3]; at 11.0 µM): 96% (active)
- growth inhibition ([3]; at 33.0 µM): 97% (active)
- growth inhibition ([3]; at 100.0 µM): 96% (active)
